SMILES strings stand for the structures. Values joined by “and” are separate entries in the source; they are usually repeats but may differ in a detail not shown here. Identical values can stand only once. Records with an inconclusive call do not appear. Active and inactive are the calls of the source. Unless noted, calls follow the shape of the dose curve; as a rule, active = well fitted curve in the direction sought with a large enough effect in the repeat runs; inconclusive = weak or mixed curves; inactive = no such curve, though single readings can be large; an effect the other way counts as inactive or inconclusive.

The target in assay [1] is Luciferin 4-monooxygenase (Photinus pyralis) (UniProt P08659). The assay is described as follows: qHTS assay to identify small molecule inhibitors of firefly luciferase (AID 1224835). Also: nearly all actives have a fitted effect of over 25% in size. Also: potency is read from the fitted curve at half-maximal effect. A digest of the protocol: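 Inhibition of purified Photinus luciferase is measured by luminescence. Substrate levels (D-luciferin, ATP) sit at their KM values. Each compound is tested in a concentration series.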
Luciferin 4-monooxygenase (Photinus pyralis), sequence (P08659 whole entry, looked up): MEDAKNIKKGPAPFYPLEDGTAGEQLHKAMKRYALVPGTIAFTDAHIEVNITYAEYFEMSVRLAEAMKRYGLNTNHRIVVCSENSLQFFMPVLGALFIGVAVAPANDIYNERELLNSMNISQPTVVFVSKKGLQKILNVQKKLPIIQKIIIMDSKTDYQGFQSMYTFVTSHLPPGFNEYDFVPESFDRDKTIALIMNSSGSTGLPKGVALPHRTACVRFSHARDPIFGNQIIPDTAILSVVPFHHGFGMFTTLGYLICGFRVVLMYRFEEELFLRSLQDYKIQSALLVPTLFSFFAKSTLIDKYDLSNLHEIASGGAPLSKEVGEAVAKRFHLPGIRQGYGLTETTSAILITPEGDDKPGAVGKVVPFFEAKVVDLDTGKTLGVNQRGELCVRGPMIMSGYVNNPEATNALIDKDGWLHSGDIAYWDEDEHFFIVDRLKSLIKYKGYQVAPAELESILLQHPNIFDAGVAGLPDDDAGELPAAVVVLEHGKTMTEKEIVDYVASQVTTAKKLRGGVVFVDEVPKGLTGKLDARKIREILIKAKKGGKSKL

The nature of assay [2]: qHTS assay to identify small molecule agonists of the constitutive androstane receptor (CAR) signaling pathway - cell viability counter screen (AID 1224836). Also: nearly all actives have a fitted effect of over 45% in size. Also: potency is read from the fitted curve at half-maximal effect. In short, it runs like this:
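Cells were seeded and incubated 4 hrs. Compounds were added across 15 concentrations together with PK11195 at 0.75 uM final. Plates were incubated 23 hrs at 37 C. CellTiter-Fluor was added and fluorescence measured.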
(Quantitative high-throughput screening tests each substance at several concentrations.)

A short description of assay [3]: qHTS assay to identify small molecule antagonists of the constitutive androstane receptor (CAR) signaling pathway - cell viability counter screen (AID 1224837). Also: nearly all actives have a fitted effect of over 45% in size. Also: potency is read from the fitted curve at half-maximal effect. A digest of the protocol: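 To flag cytotoxic false antagonists, HepG2 hCAR/CYP2B6-2.2kb cells were treated 23 hr with 15-concentration compound series and 50 nM CITCO at 37 C/5% CO2; CellTiter-Fluor fluorescence was the measured end point.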

In assay [4] the target is Nuclear receptor subfamily 1 group I member 3 (Homo sapiens) (UniProt Q14994). Kind of assay: qHTS assay to identify small molecule antagonists of the constitutive androstane receptor (CAR) signaling pathway (AID 1224838).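 Also: HepG2 cells stably expressing hCAR with CYP2B6 luciferase reporter stimulated by CITCO; nearly all actives have a fitted effect of over 40% in size.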 Also: potency is read from the fitted curve at half-maximal effect. In short, it runs like this:
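Human hepatoma HepG2 cells expressing hCAR and a CYP2B6 promoter (2.2 kb) luciferase construct; compound titration (15 points) with 50 nM CITCO final, 24 h at 37 C/5% CO2; luminescence via ONE-Glo after 30 min at room temperature.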

For assay [5] the target is unchanged. The assay is described as follows: qHTS assay to identify small molecule agonists of the constitutive androstane receptor (CAR) signaling pathway (AID 1224839). Also: nearly all actives have a fitted effect of over 15% in size. Also: potency is read from the fitted curve at half-maximal effect. In short, it runs like this:
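Cells were plated and incubated 4 hrs, then dosed with compounds at 15 concentrations. PK11195 was added to 0.75 uM final. After 24 hrs at 37 C, luciferase luminescence was measured.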

Assay [6] in a line: qHTS assay to identify small molecule antagonists of the estrogen related receptor signaling pathway with the pleiotropic PPARgamma coactivator (PGC) from Tox21 10K library - cell viability counter screen (AID 1224840; active = well fitted cell-killing curve with a large enough effect in the repeat runs, not every such curve was filed as active; also: nearly all actives have a fitted effect of over 40% in size; also: potency is read from the fitted curve at half-maximal effect). In short, it runs like this: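 Seeded PGC/ERR cells (2,000/well, 6 h, 37 C/5% CO2) get compound by pin tool; 17.5 h incubation at 37 C; CellTiter-Fluor added, 30 min, fluorescence measured.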

Assay [7] in a line: qHTS assay to identify small molecule agonists of the estrogen related receptor signaling pathway with the pleiotropic PPARgamma coactivator (PGC) from Tox21 10K library (AID 1224842). Also: nearly all actives have a fitted effect of over 15% in size. Also: potency is read from the fitted curve at half-maximal effect. In short, it runs like this: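 Luminescence from One-Glo (30 min, room temperature) measured after PGC/ERR cells had 18 h at 37 C with pinned compound (23 nL in DMSO). Cells had been seeded at 2,000 per well and pre-incubated 6 h.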

Assay [8] has as its target Thyrotropin receptor (Homo sapiens) (UniProt P16473). Kind of assay: qHTS assay to identify small molecule agonists of the thyroid stimulating hormone receptor (TSHR) signaling pathway (AID 1224843; calls by dose curve; also: nearly all actives have a fitted effect of over 45% in size; also: potency is read from the fitted curve at half-maximal effect). A digest of the protocol:
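Agonist activity read as cAMP rise via d2/cryptate HTRF competition, 1 h room-temperature detection, in HEK293 cells expressing TSHR. Fifteen-point titrations, each run in triplicate, with a 30 min room-temperature incubation beforehand.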

Assay [9] is described as follows: qHTS assay to identify small molecule antagonists of the estrogen related receptor signaling pathway with the pleiotropic PPARgamma coactivator (PGC) from Tox21 10K library (AID 1224841; call rule not given here; also: actives are mostly falling curves and most rising ones were filed inactive; nearly all actives have a fitted effect of over 50% in size; also: potency is read from the fitted curve at half-maximal effect). A digest of the protocol: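 Test chemicals dissolved in DMSO were applied to pre-incubated (6 h) PGC/ERR cells at 2,000 cells/well for an 18 h, 37 C treatment; reporter luminescence was then read using One-Glo.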

Assay [10] in a line: qHTS assay to identify small molecule agonists of the hypoxia (HIF-1) signaling pathway - cell viability counter screen (AID 1224844; calls by dose curve; also: nearly all actives have a fitted effect of over 50% in size). A digest of the protocol: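 HRE-bla ME-180; 0.5% dFBS; cpd 17 h, 37C, 5% CO2; CellTiter-Glo lum., 30 min RT, post-FRET read, same wells.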

Nuclear receptor subfamily 1 group I member 3 (Homo sapiens), sequence (Q14994 whole entry, looked up): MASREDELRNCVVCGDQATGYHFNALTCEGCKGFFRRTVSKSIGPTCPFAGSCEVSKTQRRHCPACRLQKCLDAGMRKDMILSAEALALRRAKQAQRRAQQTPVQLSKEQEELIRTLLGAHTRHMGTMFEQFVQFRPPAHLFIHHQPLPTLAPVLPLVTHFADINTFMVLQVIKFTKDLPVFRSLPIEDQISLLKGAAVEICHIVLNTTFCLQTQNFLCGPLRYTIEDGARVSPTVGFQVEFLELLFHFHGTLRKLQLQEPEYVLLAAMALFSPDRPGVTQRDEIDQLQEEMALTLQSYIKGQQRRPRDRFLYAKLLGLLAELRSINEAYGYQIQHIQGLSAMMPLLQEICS
Thyrotropin receptor (Homo sapiens), sequence (P16473 whole entry, looked up): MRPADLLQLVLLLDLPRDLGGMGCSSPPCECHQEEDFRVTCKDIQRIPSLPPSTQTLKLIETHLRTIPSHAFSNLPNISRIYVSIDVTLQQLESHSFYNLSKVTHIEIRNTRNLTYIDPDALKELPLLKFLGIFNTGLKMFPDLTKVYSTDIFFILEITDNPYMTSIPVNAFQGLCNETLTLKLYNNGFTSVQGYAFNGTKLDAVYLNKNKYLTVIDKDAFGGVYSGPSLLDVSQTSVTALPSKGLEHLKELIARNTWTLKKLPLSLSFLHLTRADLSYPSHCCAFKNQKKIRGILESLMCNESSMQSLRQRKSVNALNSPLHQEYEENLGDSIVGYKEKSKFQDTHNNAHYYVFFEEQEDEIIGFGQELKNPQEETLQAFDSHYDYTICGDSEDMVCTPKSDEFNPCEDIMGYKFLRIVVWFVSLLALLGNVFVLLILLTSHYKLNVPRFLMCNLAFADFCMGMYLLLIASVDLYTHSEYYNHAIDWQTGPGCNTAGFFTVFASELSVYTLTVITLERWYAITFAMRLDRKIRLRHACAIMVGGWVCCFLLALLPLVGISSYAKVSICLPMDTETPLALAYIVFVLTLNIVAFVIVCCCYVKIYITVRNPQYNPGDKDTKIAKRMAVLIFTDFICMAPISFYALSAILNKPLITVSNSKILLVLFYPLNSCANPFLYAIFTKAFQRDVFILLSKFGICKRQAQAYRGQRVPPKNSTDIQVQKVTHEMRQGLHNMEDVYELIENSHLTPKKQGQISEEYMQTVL

On to `O=C1c2ccccc2C(=O)C1C(=O)C(c1ccccc1)c1ccccc1`, for which the Potency result in assay [1], in assay [2], in [3], in [4], in assay [5] and in [6] was “inactive” throughout. Also, the Potency entry in assay [7] and in assay [8] was “inactive” throughout.
For the molecule `CCO[C@H]1O[C@@H]2OC3(C)CC[C@H]4[C@H](C)CC[C@@H]([C@H]1C)[C@@]24OO3`, the Potency result in [1], in [2], in assay [3], in assay [4], in assay [6] and in assay [7] was “inactive” in each case. Further, the Potency result in assay [10] is “inactive”. For the same molecule, the Potency in assay [5] was 4.22 µM (active); in [9], 668 nM (active).
On to `COC(N)=O`, for which the Potency result in assay [1], in [2], in assay [3], in assay [4], in assay [5] and in [6] was “inactive” each time.
Turning to `Cn1cc[n+](C)c1` (tested in a mixture with another compound), the Potency entry in assay [1], in assay [2], in assay [3], in [4], in assay [5] and in [6] was “inactive” throughout. The Potency result in assay [8] and in [10] was “inactive” in each case.
As for `N#C/C(N)=C(/N)C#N`, the Potency result in [1], in [2], in [3], in [4], in assay [5] and in assay [6] was “inactive” in each case. Also, the Potency entry in assay [7] and in assay [10] was “inactive” throughout.
As for `Cc1ccc(N)cc1C`, the Potency entry in assay [1], in assay [2], in assay [3], in assay [4], in assay [6] and in [8] was “inactive” throughout. Moreover, the Potency result in [10] was “inactive”. Moreover, the values for the Potency in [5] and in assay [7] were 4.9 µM (active) and 3.47 µM (active), respectively.
As to `CC(C)(Cl)[N+](=O)[O-]`, the Potency entry in assay [1], in assay [2], in assay [3], in assay [4], in assay [5] and in assay [6] was “inactive” each time. In addition, the Potency result in assay [7], in assay [8] and in [10] was “inactive” in each case.
With `C=CC(=O)OCC(C)O` (centres undefined), the Potency entry in assay [1], in assay [2], in assay [3], in [4], in assay [5] and in assay [6] was “inactive” each time. Further, the Potency entry in assay [7] and in assay [8] was “inactive” in each case.
Take `C=CC(=O)OCC(C)C`: the Potency entry in [1], in assay [2], in [3], in assay [4], in assay [5] and in assay [6] was “inactive” each time. Besides, the Potency result in assay [9], in assay [7], in assay [8] and in assay [10] was “inactive” throughout.
For the molecule `COC(=O)C(Br)CBr` (centres undefined), the Potency result in assay [1], in assay [2], in assay [3], in assay [4], in [5] and in [6] was “inactive” in each case. The Potency entry in assay [7] was “inactive”.
As for `C=CCC1([C@H](C)CCC)C(=O)NC(=O)NC1=O`, the Potency entry in assay [1], in assay [2], in assay [3], in assay [4], in assay [5] and in assay [6] was “inactive” each time. For the same molecule, the Potency result in [8] and in assay [10] was “inactive” throughout.
As to `CC(O)(CS(=O)(=O)c1ccc(F)cc1)C(=O)Nc1ccc(C#N)c(C(F)(F)F)c1` (centres undefined), the Potency entry in assay [1], in [2], in assay [3], in assay [4], in assay [5] and in [6] was “inactive” each time. Moreover, the Potency result in assay [7] and in assay [10] was “inactive” each time.
On to `ClCc1ccccc1`, for which the Potency entry in [1], in assay [2], in assay [3], in assay [4], in assay [5] and in assay [6] was “inactive” throughout. The Potency result in [8] is “inactive”.
As for `c1cc2ccc3cccc4ccc(c1)c2c34`, the Potency entry in [1], in [2], in assay [3], in assay [4], in assay [6] and in [9] was “inactive” in each case. Further, in assay [10], the Potency result is “inactive”. For the same molecule, the Potency in assay [5] was 36 µM (active); in assay [8], 7.19 µM (active).
With `CC/C(=N\OC/C=C/Cl)C1=C(O)CC(C2CCOCC2)CC1=O` (centres undefined), the Potency result in assay [1], in [2], in [3], in assay [4], in assay [5] and in assay [6] was “inactive” throughout. In addition, the Potency result in assay [9], in [7] and in assay [10] was “inactive” each time.
In the case of `CCC(Cl)CCl` (centres undefined), the Potency entry in [1], in assay [2], in [3], in assay [4], in assay [5] and in [6] was “inactive” in each case. Besides, the Potency result in assay [9], in assay [7], in [8] and in [10] was “inactive” each time.
For `CCOP(=O)(OCC)Oc1ccc([N+](=O)[O-])cc1`, the Potency entry in [1], in assay [2], in assay [3], in assay [4], in assay [5] and in assay [6] was “inactive” each time. Further, the Potency entry in [7], in [8] and in [10] was “inactive” in each case. In addition, the Potency in assay [9] was 19.6 µM (active) and 5.45 µM (active).
As for `CCC(Br)(CC)C(=O)NC(N)=O`, the Potency result in [1], in assay [2], in assay [3], in [4], in assay [5] and in assay [6] was “inactive” in each case. The Potency result in assay [8] and in assay [10] was “inactive” throughout.
As for `CCCCCCCCOC(=O)c1ccc(C(=O)OCCCCCCCC)c(C(=O)OCCCCCCCC)c1`, the Potency entry in assay [1], in [2], in assay [3], in assay [4], in assay [5] and in assay [6] was “inactive” in each case. Also, the Potency entry in assay [8] was “inactive”.
Take `[CH3][Sn]([CH3])([Cl])[Cl]`: the Potency result in assay [1], in [2], in assay [3], in [4], in [5] and in [6] was “inactive” each time. Also, the Potency result in assay [7] is “inactive”. Further, the Potency in assay [9] was 69.7 µM (active) and 43.3 µM (active).
In the case of `C=COC(C)=O`, the Potency entry in assay [1], in [2], in [3], in assay [4], in [5] and in [6] was “inactive” throughout. Further, the Potency entry in assay [8] and in [10] was “inactive” in each case.
Turning to `O=[Se]=O`, the Potency result in [1], in [5], in [7], in assay [8] and in assay [10] was “inactive” in each case. In addition, the Potency in assay [2] was 21.5 µM (active); in [3], 21.5 µM (active); in assay [4] it was 27.1 µM (active); in assay [6], 17.1 µM (active); in assay [9] it was 13600 nM (active).
For `II`, in [1], the Potency is 28.3 µM (active). Also, the Potency result in assay [2], in assay [3], in assay [4] and in assay [5] was “inactive” throughout.
As to `c1ccc(CN2CCNCC2)cc1`, the Potency entry in assay [1], in assay [2], in assay [3], in assay [4], in assay [5] and in assay [6] was “inactive” throughout. Further, the Potency entry in assay [8] and in assay [10] was “inactive” each time.
With `CCBr`, the Potency result in assay [1], in assay [2], in assay [3], in assay [4], in [5] and in assay [6] was “inactive” each time. The Potency result in assay [7], in assay [8] and in assay [10] was “inactive” in each case.
Regarding `O=C(CCl)c1ccc(Cl)cc1Cl`, the Potency entry in [1], in assay [2], in assay [3], in [5], in [6] and in [7] was “inactive” throughout. Besides, the Potency entry in assay [8] was “inactive”. In addition, in [4], the Potency is 13.3 µM (active).

The values are drawn from PubChem BioAssay (Tox21).
